Laboratory results reported in PubChem BioAssay.
Unmarked numbers belong to inactive results. For some of these results: Results with a measured potency or affinity are listed apart. Active and inactive are the calls of the source. Unless noted, no rule for the calls is given here.

Columns and labels:
[1] = antimalarial activity against Dd2 strain (AID 2302;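 active = growth inhibition above 50% at the single 2 µM test dose, taken to imply half-maximal potency below 2 µM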;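 also: 0% = DMSO untreated growth and 100% = chloroquine plus artemisinin killed control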); settings: P. falciparum Dd2 in RBCs, LDH growth readout, 72 h; at 2 µM; hits give high values
[2] = HepG2 cytotoxicity, primary screen, cytotoxicity control for P. falciparum antimalarial project, cell-based, ATP luminescence (AID 2303;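 active = inhibition above 50%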;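 also: 0% = DMSO wells and 100% = digitonin-killed cells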); settings: HepG2 viability, 24-48 h, at 10 µM, hits give high values
[3] = target: L-lactate dehydrogenase (Plasmodium falciparum (isolate CDC / Honduras)) (UniProt Q27743); assay: PfLDH activity inhibition – cell lysate, 3D7 strain, counter-screen for P. falciparum growth inhibition project (AID 2304);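 also: 0% = vehicle and 100% = reference inhibitor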; settings: P. falciparum 3D7 crude extract, LDH APAD/NBT absorbance; at 2 µM; hits give high values
[4] = inhibition of 3D7 malaria parasite growth – strain 3D7 (AID 2306);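 also: 0% = DMSO wells and 100% = chloroquine plus artemisinin control wells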; settings: P. falciparum 3D7 erythrocytic growth, LDH absorbance, 72 h; at 2 µM; hits give high values
[5] = target: Calcium-dependent protein kinase 1 (Plasmodium falciparum (isolate 3D7)) (UniProt P62344); assay: PfCDPK1 kinase inhibitors, biochemical, TCAMS library (AID 1159585; cut-off not given, nearly all actives have IC50 up to about 0.98 µM;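 also: inhibitors leave more ATP so luminescence rises with inhibition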); settings: recombinant PfCDPK1, Kinase-Glo ATP depletion luminescence
[6] = target: Plasmodium falciparum protein kinase 6 (PK6, PF3D7_1337100) (UniProt Q8IDW1); assay: PfPK6 kinase inhibitors, biochemical, TCAMS library (AID 1159586); settings: recombinant PfPK6, Kinase-Glo ATP depletion luminescence
[7] = target: Protein kinase 7 (PK7), Plasmodium falciparum 3D7 (PF3D7_0213400) (UniProt Q7YTF7); assay: inhibition of Plasmodium PK7 catalytic activity – biochemical, TCAMS antimalarial set, Kinase-Glo luminescence (AID 1159587); settings: recombinant PfPK7, Kinase-Glo ATP depletion luminescence
[8] = target: Calcium-dependent protein kinase 4 (Plasmodium falciparum (isolate 3D7)) (UniProt Q8IBS5); assay: PfCDPK4 kinase inhibitors, biochemical, TCAMS library (AID 1159588; cut-off not given, nearly all actives have IC50 up to about 0.91 µM); settings: recombinant PfCDPK4, Kinase-Glo ATP depletion luminescence
Calcium-dependent protein kinase 4 (Plasmodium falciparum (isolate 3D7)), sequence (Q8IBS5 whole entry, looked up): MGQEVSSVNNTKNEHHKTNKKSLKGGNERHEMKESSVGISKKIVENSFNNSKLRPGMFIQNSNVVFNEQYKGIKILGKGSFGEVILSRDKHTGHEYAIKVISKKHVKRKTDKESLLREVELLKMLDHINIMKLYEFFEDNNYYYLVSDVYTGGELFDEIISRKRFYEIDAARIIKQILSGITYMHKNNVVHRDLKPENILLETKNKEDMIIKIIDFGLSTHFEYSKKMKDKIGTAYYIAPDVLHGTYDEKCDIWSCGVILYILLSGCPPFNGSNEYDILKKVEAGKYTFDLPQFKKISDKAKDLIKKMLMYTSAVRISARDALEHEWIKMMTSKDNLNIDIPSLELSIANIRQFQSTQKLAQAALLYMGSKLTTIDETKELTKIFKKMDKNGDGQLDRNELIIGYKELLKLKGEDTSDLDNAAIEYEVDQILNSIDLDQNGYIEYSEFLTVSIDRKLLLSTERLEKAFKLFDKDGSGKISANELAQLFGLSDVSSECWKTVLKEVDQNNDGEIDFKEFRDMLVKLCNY

Plasmodium falciparum protein kinase 6 (PK6, PF3D7_1337100), sequence (Q8IDW1 1-305): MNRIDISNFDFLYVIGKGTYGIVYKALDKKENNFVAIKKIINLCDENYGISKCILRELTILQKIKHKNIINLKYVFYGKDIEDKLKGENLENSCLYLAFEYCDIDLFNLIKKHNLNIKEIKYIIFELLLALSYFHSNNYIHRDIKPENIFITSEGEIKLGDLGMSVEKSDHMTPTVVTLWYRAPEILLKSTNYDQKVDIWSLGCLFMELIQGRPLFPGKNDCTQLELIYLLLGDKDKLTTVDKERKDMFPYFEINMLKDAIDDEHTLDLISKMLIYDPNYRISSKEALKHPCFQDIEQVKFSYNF
Protein kinase 7 (PK7), Plasmodium falciparum 3D7 (PF3D7_0213400), sequence (Q7YTF7 1-343): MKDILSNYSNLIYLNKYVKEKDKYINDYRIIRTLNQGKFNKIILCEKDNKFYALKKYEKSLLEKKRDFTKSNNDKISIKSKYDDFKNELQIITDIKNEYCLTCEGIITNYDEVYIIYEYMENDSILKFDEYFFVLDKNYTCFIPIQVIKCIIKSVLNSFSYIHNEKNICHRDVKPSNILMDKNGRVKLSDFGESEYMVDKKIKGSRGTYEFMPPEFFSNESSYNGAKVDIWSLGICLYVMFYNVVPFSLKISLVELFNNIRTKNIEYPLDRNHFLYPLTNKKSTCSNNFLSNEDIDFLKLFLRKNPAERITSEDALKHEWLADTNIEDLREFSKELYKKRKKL
L-lactate dehydrogenase (Plasmodium falciparum (isolate CDC / Honduras)), sequence (Q27743 whole entry, looked up): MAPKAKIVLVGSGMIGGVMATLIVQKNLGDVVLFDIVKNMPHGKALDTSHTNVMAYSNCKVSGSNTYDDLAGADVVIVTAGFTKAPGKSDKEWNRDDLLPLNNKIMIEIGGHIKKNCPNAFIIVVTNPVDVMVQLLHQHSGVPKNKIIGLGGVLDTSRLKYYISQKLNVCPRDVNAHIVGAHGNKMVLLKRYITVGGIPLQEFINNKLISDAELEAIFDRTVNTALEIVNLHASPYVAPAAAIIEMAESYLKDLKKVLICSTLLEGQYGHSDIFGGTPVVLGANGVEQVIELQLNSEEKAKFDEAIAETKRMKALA
Calcium-dependent protein kinase 1 (Plasmodium falciparum (isolate 3D7)), sequence (P62344 whole entry, looked up): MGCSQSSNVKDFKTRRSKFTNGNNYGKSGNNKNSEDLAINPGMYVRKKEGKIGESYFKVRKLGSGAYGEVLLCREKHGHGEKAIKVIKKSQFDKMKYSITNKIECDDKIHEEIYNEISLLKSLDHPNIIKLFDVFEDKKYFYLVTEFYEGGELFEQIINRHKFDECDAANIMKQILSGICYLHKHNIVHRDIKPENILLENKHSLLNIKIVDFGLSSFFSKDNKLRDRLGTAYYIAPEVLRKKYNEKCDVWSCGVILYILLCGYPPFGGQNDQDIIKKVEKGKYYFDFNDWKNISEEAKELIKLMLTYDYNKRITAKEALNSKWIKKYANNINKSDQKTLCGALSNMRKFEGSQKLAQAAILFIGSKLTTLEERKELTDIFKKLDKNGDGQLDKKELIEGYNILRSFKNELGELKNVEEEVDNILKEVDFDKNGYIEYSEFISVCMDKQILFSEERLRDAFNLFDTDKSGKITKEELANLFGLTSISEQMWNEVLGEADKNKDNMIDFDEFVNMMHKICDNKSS

Work on O=C(/C=C/c1ccc(Cl)c(Cl)c1)NCCCCCN1CCC(C(=O)Nc2cccc(Cl)c2)CC1 yielded a growth inhibition [1] of -2%, an inhibition [2] of 48% and an inhibition [3] of -3%. The growth inhibition [4] was 100% (active), the outcome [5] was “inactive” and the outcome [6] was “inactive”. For the same compound, the outcome [7] was “inactive” and the outcome [8] was “inactive”.

For Cc1ccc(F)cc1S(=O)(=O)Nc1ccc(CCN2CCC(N3CCCCC3)CC2)cc1, the growth inhibition [1] was 15%, the inhibition [2] was 25% and the inhibition [3] was -3%. For the same compound, the growth inhibition [4] was 99% (active), the outcome [5] was “inactive” and the outcome [6] was “inactive”. The outcome [7] was “inactive” and the outcome [8] was “inactive”.

Work on N#Cc1ccc(-c2nc(CO)c(C(=O)NCCCCN3CCC(c4ccc5c(c4OCC(N)=O)CCCC5)CC3)s2)cc1 yielded a growth inhibition [1] of -1%, an inhibition [2] of 9% and an inhibition [3] of 4%. For the same compound, the growth inhibition [4] was 92% (active), the outcome [5] was “inactive” and the outcome [6] was “inactive”. For the same compound, the outcome [7] was “inactive” and the outcome [8] was “inactive”.

In the case of CC(C)N1CCC(NCc2ccc(-c3ccc(Cl)cc3)cc2)CC1, the growth inhibition [1] is reported as 48%, the inhibition [2] is reported as 50% (active) and the inhibition [3] is reported as -3%. For the same compound, the growth inhibition [4] was 99% (active), the outcome [5] was “inactive” and the outcome [6] was “inactive”. For the same compound, the outcome [7] was “inactive” and the outcome [8] was “inactive”.

In the case of CC(C)(C)OC(=O)NCc1ccc(Nc2nnc(-c3ccc(OCC(=O)NCc4ccc(C(C)(C)C)cc4)c([N+](=O)[O-])c3)o2)cc1, the growth inhibition [1] is reported as 82% (active), the inhibition [2] is reported as 10% and the inhibition [3] is reported as -2%. For the same compound, the growth inhibition [4] was 96% (active), the outcome [5] was “inactive” and the outcome [6] was “inactive”. The outcome [7] was “inactive” and the outcome [8] was “inactive”.

For CC(C)Oc1ccc(N2CCN(CCCCNC(=O)c3ccc(NC(=O)c4ccc(Cl)cc4)cc3)CC2)c(OC(C)C)c1, the growth inhibition [1] was 85% (active), the inhibition [2] was 31% and the inhibition [3] was 1%. For the same compound, the growth inhibition [4] was 102% (active), the outcome [5] was “inactive” and the outcome [6] was “inactive”. The outcome [7] was “inactive” and the outcome [8] was “inactive”.

In the case of Cc1nc(-c2cccc3c(NC(=O)Nc4ccc5nccc(N6CCN(C)CC6)c5c4)cccc23)no1, the growth inhibition [1] is reported as 84% (active), the inhibition [2] is reported as -4% and the inhibition [3] is reported as -2%. The growth inhibition [4] was 100% (active), the outcome [5] was “inactive” and the outcome [6] was “inactive”. For the same compound, the outcome [7] was “inactive” and the outcome [8] was “inactive”.

For COc1ccccc1N1CCN(Cc2c(NC(C)=O)sc(C)c2C)CC1, the growth inhibition [1] was 80% (active), the inhibition [2] was 9% and the inhibition [3] was 3%. For the same compound, the growth inhibition [4] was 95% (active), the outcome [5] was “inactive” and the outcome [6] was “inactive”. The outcome [7] was “inactive” and the outcome [8] was “inactive”.

For CN1CCCC(CN2CCN(Cc3ccc(-c4cccc(-c5nc6ccc(F)cc6[nH]5)c4)cc3)CC2)C1 (stereo not given), the growth inhibition [1] was 99% (active), the inhibition [2] was 92% (active) and the inhibition [3] was -2%. For the same compound, the growth inhibition [4] was 100% (active), the outcome [5] was “inactive” and the outcome [6] was “inactive”. The outcome [7] was “inactive” and the outcome [8] was “inactive”.

For COc1ccc(Nc2ncc3c(-c4cccc(NC(=O)Cc5ccc(F)cc5)c4)c[nH]c3n2)cc1OC, the growth inhibition [1] was 90% (active), the inhibition [2] was 21% and the inhibition [3] was 8%. The growth inhibition [4] was 101% (active), the outcome [5] was “inactive” and the outcome [6] was “inactive”. For the same compound, the outcome [7] was “inactive” and the outcome [8] was “inactive”.

In the case of CCNc1cc(C(=O)N[C@@H](Cc2ccccc2)[C@H](O)CN[C@@H]2CCc3ccccc32)cc(N2CCCC2=O)c1, the growth inhibition [1] is reported as 93% (active), the inhibition [2] is reported as -5% and the inhibition [3] is reported as 6%. For the same compound, the growth inhibition [4] was 92% (active), the outcome [5] was “inactive” and the outcome [6] was “inactive”. The outcome [7] was “inactive” and the outcome [8] was “inactive”.

In the case of CN1CCC(NC(=O)c2cc(Oc3ccc4c(c3)CCN4C(=O)Nc3cccc(C(F)(F)F)c3)ccn2)CC1, the growth inhibition [1] is reported as 17%, the inhibition [2] is reported as 16% and the inhibition [3] is reported as -3%. For the same compound, the growth inhibition [4] was 92% (active), the outcome [5] was “inactive” and the outcome [6] was “inactive”. The outcome [7] was “inactive” and the outcome [8] was “inactive”.

In the case of CC(O)C1CCCCN1C(=O)c1cccc(-c2cccc(-c3nc4ccccc4[nH]3)c2)c1 (stereo not given), the growth inhibition [1] is reported as 76% (active), the inhibition [2] is reported as 20% and the inhibition [3] is reported as -4%. For the same compound, the growth inhibition [4] was 99% (active), the outcome [5] was “inactive” and the outcome [6] was “inactive”. For the same compound, the outcome [7] was “inactive” and the outcome [8] was “inactive”.

With COc1ccc(N2C(=O)C3C(C2=O)C2(C)c4ccccc4C3(C)c3ccccc32)c([N+](=O)[O-])c1 (stereo not given) the growth inhibition [1] was 54% (active), the inhibition [2] was 11% and the inhibition [3] was 7%. The growth inhibition [4] was 99% (active), the outcome [5] was “inactive” and the outcome [6] was “inactive”. For the same compound, the outcome [7] was “inactive” and the outcome [8] was “inactive”.

Compound O=C(Nc1cccc(Cl)c1)N[C@H]1CCN(Cc2ccc(OCCCN3CCCCC3)cc2)C1 has a growth inhibition [1] of -3%, an inhibition [2] of 15% and an inhibition [3] of 1%. The growth inhibition [4] was 99% (active), the outcome [5] was “inactive” and the outcome [6] was “inactive”. The outcome [7] was “inactive” and the outcome [8] was “inactive”.

For COc1ccc(-c2nc(NC(=O)Cc3cccc(OC)c3)sc2C)cc1, the growth inhibition [1] was 77% (active), the inhibition [2] was 1% and the inhibition [3] was -3%. The growth inhibition [4] was 101% (active), the outcome [5] was “inactive” and the outcome [6] was “inactive”. For the same compound, the outcome [7] was “inactive” and the outcome [8] was “inactive”.

For COc1cccc(NC(=O)Nc2cc(-c3ccc4[nH]ncc4c3)cc3c2CNC3=O)c1, the growth inhibition [1] was 100% (active), the inhibition [2] was 3% and the inhibition [3] was 5%. For the same compound, the growth inhibition [4] was 98% (active), the outcome [5] was “inactive” and the outcome [6] was “inactive”. The outcome [7] was “inactive” and the outcome [8] was “inactive”.

For Oc1ccc(-c2cc(COc3ccccc3C(F)(F)F)c(C3=CCNCC3)cc2COc2ccccc2C(F)(F)F)cc1, the growth inhibition [1] was 62% (active), the inhibition [2] was 18% and the inhibition [3] was 3%. For the same compound, the growth inhibition [4] was 100% (active), the outcome [5] was “inactive” and the outcome [6] was “inactive”. For the same compound, the outcome [7] was “inactive” and the outcome [8] was “inactive”.

Compound O=C(C=Cc1ccc(Cl)c(Cl)c1)NCCCCCN1CCC(c2[nH]nc3ccccc23)CC1 has a growth inhibition [1] of 29%, an inhibition [2] of 32% and an inhibition [3] of 0%. For the same compound, the growth inhibition [4] was 99% (active), the outcome [5] was “inactive” and the outcome [6] was “inactive”. For the same compound, the outcome [7] was “inactive” and the outcome [8] was “inactive”.

With Nc1cccc(C=CC(=O)Nc2ccnc3ccccc23)c1 the growth inhibition [1] was 60% (active), the inhibition [2] was 7% and the inhibition [3] was -1%. For the same compound, the growth inhibition [4] was 98% (active), the outcome [5] was “inactive” and the outcome [6] was “inactive”. For the same compound, the outcome [7] was “inactive” and the outcome [8] was “inactive”.
